The target of assay [1] is Luciferin 4-monooxygenase (Photinus pyralis) (UniProt P08659). Description: qHTS assay to identify small molecule inhibitors of firefly luciferase (AID 1224835). Also: nearly all actives have a fitted effect of over 25% in size. Also: potency is read from the fitted curve at half-maximal effect. Put shortly:
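Inhibition of purified Photinus luciferase is measured by luminescence. Substrate levels (D-luciferin, ATP) sit at their KM values. Each compound is tested in a concentration series.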

A short description of assay [2]: qHTS assay to identify small molecule antagonists of the constitutive androstane receptor (CAR) signaling pathway - cell viability counter screen (AID 1224837). Also: nearly all actives have a fitted effect of over 45% in size. In a few lines: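 Fluorescence from CellTiter-Fluor served as the viability signal. Human hepatoma HepG2 cells stably bearing hCAR and CYP2B6-2.2kb received compound plus CITCO (50 nM final) for 23 hr.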
(In general: In qHTS, concentration-response curves come from the screen itself.)

Assay [3] addresses Nuclear receptor subfamily 1 group I member 3 (Homo sapiens) (UniProt Q14994). Put plainly: qHTS assay to identify small molecule antagonists of the constitutive androstane receptor (CAR) signaling pathway (AID 1224838).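 Also: HepG2 cells stably expressing hCAR with CYP2B6 luciferase reporter stimulated by CITCO; nearly all actives have a fitted effect of over 40% in size.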 In a few lines: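 Quantitative HTS in double-stable HepG2-CYP2B6-hCAR cells. After 4 h plating, cells get compound (15 concentrations) and CITCO at 50 nM final, incubate 24 h at 37 C, then ONE-Glo luminescence is read.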

Assay [4] shares this target. Description: qHTS assay to identify small molecule agonists of the constitutive androstane receptor (CAR) signaling pathway (AID 1224839).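 Also: HepG2 cells stably carrying human CAR and a CYP2B6 luciferase reporter; nearly all actives have a fitted effect of over 15% in size.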 Put shortly: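 Cells were plated and incubated 4 hrs, then dosed with compounds at 15 concentrations. PK11195 was added to 0.75 uM final. After 24 hrs at 37 C, luciferase luminescence was measured.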
Assay [5] in a line: qHTS assay to identify small molecule antagonists of the estrogen related receptor signaling pathway with the pleiotropic PPARgamma coactivator (PGC) from Tox21 10K library - cell viability counter screen (AID 1224840; active = well fitted cell-killing curve with a large enough effect in the repeat runs, not every such curve was filed as active; also: nearly all actives have a fitted effect of over 40% in size). Put shortly:
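Compounds in DMSO, alongside positive and negative controls, were pinned onto PGC/ERR cells (2,000 per well). Exposure lasted 17.5 hours at 37 C, followed by a 30-minute CellTiter-Fluor incubation and fluorescence reading.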

Assay [6] is described as follows: qHTS assay to identify small molecule antagonists of the estrogen related receptor signaling pathway with the pleiotropic PPARgamma coactivator (PGC) from Tox21 10K library (AID 1224841; call rule not given here; also: actives are mostly falling curves and most rising ones were filed inactive; nearly all actives have a fitted effect of over 50% in size). In a few lines:
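Compound exposure ran 18 hours at 37 C in PGC/ERR cells (2,000/well) that had first rested 6 hours in a 37 C/5% CO2 incubator. Luciferase activity was then detected with One-Glo after a 30-minute room-temperature step.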

Assay [7] is described as follows: qHTS assay to identify small molecule agonists of the estrogen related receptor signaling pathway with the pleiotropic PPARgamma coactivator (PGC) from Tox21 10K library (AID 1224842). Also: nearly all actives have a fitted effect of over 15% in size. Put shortly: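 Luminescence from One-Glo (30 min, room temperature) measured after PGC/ERR cells had 18 h at 37 C with pinned compound (23 nL in DMSO). Cells had been seeded at 2,000 per well and pre-incubated 6 h.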

The target of assay [8] is Thyrotropin receptor (Homo sapiens) (UniProt P16473). Put plainly: qHTS assay to identify small molecule agonists of the thyroid stimulating hormone receptor (TSHR) signaling pathway (AID 1224843; calls by dose curve; also: nearly all actives have a fitted effect of over 45% in size). In a few lines:
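Screening of the Tox21 10K collection used HEK293 cells engineered with TSHR at 800 cells per well. After a 30-min room-temperature compound exposure, HTRF cAMP reagents were added and fluorescence recorded 1 h later.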

The nature of assay [9]: qHTS assay to identify small molecule agonists of the hypoxia (HIF-1) signaling pathway - cell viability counter screen (AID 1224844; calls by dose curve; also: nearly all actives have a fitted effect of over 50% in size). Put shortly:
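Luminescent ATP content (CellTiter-Glo, 30 min, room temperature) served as the viability measure in HRE-bla ME-180 cells exposed to compounds for 17 hrs in low-serum medium (0.5% dialyzed FBS).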

Assay [10] can be described thus: qHTS assay to identify small molecule agonists of H2AX (AID 1224845; active = well fitted activation curve with a large enough effect in the signal ratio in the repeat runs, not every such curve was filed as active; the % refers to the signal ratio). Put shortly:
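Phospho-H2AX Ser139 measured by HTRF (ex 320 nm; em 665 and 620 nm) after 24 hr antibody incubation. Compounds, 15 concentrations, 0.76% DMSO, were applied to CHO-K1 cells for 3hr at 37C before lysis.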

Assay [11] is described as follows: qHTS assay to identify small molecule agonists of the hypoxia (HIF-1) signaling pathway (AID 1224846; active = well fitted activation curve with a large enough effect in the signal ratio in the repeat runs, not every such curve was filed as active; the % refers to the signal ratio). Put shortly: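 Measured by blue/green FRET after loading CCF4-AM: beta-lactamase expressed from a hypoxia response element in ME-180 cells. Test agents were delivered in DMSO and left 17 hrs; cells had been plated 5 hrs earlier in low-serum (0.5% dialyzed FBS) medium.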

Assay [12] in a line: qHTS assay to identify small molecule agonists of H2AX - cell viability counter screen (AID 1224847; calls by dose curve; also: top concentration of the series differs between compounds; nearly all actives have a fitted effect of over 30% in size). In a few lines: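 Cytotoxicity counter screen in wild-type CHO-K1 cells: a 3 hr compound treatment at 37C across 15 concentrations, followed by CellTiter-Glo luminescence to gauge viable cells.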
The nature of assay [13]: qHTS assay to identify small molecule antagonists of the estrogen related receptor (ERR) signaling pathway from Tox21 library (AID 1224848). Also: nearly all actives have a fitted effect of over 50% in size. Put shortly:
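Antagonist-mode screen of the Tox21 10K library in an NTP-provided ERR reporter cell line; 18 h compound exposure at 37 C, luminescence measured with ONE-Glo.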

A short description of assay [14]: qHTS assay to identify small molecule agonists of the estrogen related receptor (ERR) signaling pathway from Tox21 library (AID 1224849; calls by dose curve; also: nearly all actives have a fitted effect of over 15% in size). To be noted: ERR reporter cell line, ONE-Glo luciferase, 18 h; at 92.4 µM (top of the series) unless noted. In a few lines:
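We plated ERR reporter cells, waited 6 h, added compounds in DMSO by pin tool and incubated them 18 h at 37 C. ONE-Glo was then added and luminescence read after 30 min.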

Assay [15] in a line: qHTS RealTime-Glo MT Cell Viability Assay in HepG2 cells - 24 hour (AID 1224867). Also: nearly all actives have a fitted effect of over 50% in size. Put shortly: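 Real-time, nonlytic viability: 600 HepG2 cells/well mixed with NanoLuc enzyme plus prosubstrate; 5 h settle, compound (DMSO) added by pintool; luminescence monitored over 40 h at 37 C.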
The nature of assay [16]: A CellTox Green Cytotoxicity Assay to monitor cytotoxicity in HEK293 cells - 0 hour (AID 1224869). Also: nearly all actives have a fitted effect of over 50% in size. In a few lines:
(§1)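 Each value comes from one timepoint of a single continuous run in which HEK293 cells with CellTox Green were exposed to compound for up to 40 h at 37 C, dye fluorescence rising with cell death.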

A short description of assay [17]: qHTS RealTime-Glo MT Cell Viability Assay in HepG2 cells - 40 hour (AID 1224870). Also: nearly all actives have a fitted effect of over 50% in size. In a few lines: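 Real-time viability: cells seeded at 600 per well together with NanoLuc and cell-permeant prosubstrate, compounds added after 5 h incubation. Luminescence tracked at 0, 8, 16, 24, 32 and 40 h of exposure.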
A short description of assay [18]: A CellTox Green Cytotoxicity Assay to monitor cytotoxicity in HEK293 cells - 40 hour (AID 1224871). Also: nearly all actives have a fitted effect of over 45% in size. Put shortly:
as §1

Assay [19] is described as follows: qHTS RealTime-Glo MT Cell Viability Assay in HEK293 cells - 32 hour (AID 1224868). Put shortly: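 Cells + reagent dispensed (600 cells/well, HEK293) → 5 h at 37 C/5% CO2 → 23 nL compound in DMSO pinned → 40 h at 37 C → luminescence read at 0, 8, 16, 24, 32, 40 h.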
Assay [20] is described as follows: qHTS assay to identify small molecule agonists of the constitutive androstane receptor (CAR) signaling pathway - cell viability counter screen (AID 1224836). Also: nearly all actives have a fitted effect of over 45% in size. In a few lines:
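Cells were seeded and incubated 4 hrs. Compounds were added across 15 concentrations together with PK11195 at 0.75 uM final. Plates were incubated 23 hrs at 37 C. CellTiter-Fluor was added and fluorescence measured.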

Values without a mark were called inactive. Records with an inconclusive call do not appear. Active and inactive are the calls of the source. Unless noted, calls follow the shape of the dose curve; as a rule, active = well fitted curve in the direction sought with a large enough effect in the repeat runs; inconclusive = weak or mixed curves; inactive = no such curve, though single readings can be large; an effect the other way counts as inactive or inconclusive.
% is scaled to controls: 0 for no effect and ±100 for the full control effect.

Sequence of Thyrotropin receptor (Homo sapiens) (P16473 whole entry, looked up): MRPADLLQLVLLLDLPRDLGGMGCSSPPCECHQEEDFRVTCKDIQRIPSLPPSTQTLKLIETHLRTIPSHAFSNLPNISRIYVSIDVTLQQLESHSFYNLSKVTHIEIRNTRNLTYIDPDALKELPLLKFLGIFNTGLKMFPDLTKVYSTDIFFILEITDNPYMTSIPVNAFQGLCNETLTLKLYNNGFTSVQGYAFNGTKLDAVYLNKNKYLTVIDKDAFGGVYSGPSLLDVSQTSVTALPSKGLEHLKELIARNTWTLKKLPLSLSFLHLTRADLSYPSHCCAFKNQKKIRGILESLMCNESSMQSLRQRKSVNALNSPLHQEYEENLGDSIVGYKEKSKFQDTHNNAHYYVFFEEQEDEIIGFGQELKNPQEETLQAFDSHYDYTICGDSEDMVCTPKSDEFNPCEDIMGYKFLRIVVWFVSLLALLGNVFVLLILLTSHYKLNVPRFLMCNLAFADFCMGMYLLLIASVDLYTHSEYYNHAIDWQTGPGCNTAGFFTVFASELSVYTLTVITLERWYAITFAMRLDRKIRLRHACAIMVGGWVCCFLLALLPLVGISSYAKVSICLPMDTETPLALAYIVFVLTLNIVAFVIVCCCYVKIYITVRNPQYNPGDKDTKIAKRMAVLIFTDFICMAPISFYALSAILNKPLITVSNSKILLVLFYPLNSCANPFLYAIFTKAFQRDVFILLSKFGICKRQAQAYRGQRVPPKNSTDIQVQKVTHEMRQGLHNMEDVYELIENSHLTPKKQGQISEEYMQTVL
Sequence of Nuclear receptor subfamily 1 group I member 3 (Homo sapiens) (Q14994 whole entry, looked up): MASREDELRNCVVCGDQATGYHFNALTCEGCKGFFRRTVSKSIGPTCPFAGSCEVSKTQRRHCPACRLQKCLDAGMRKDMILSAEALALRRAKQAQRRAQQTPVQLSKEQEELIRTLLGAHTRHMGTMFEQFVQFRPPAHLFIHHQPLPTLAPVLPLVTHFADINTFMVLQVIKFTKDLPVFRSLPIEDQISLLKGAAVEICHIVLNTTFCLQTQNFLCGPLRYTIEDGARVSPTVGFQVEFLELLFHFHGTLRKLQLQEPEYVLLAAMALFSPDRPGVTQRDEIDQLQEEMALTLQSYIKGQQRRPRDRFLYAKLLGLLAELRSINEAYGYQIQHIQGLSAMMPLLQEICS
Sequence of Luciferin 4-monooxygenase (Photinus pyralis) (P08659 whole entry, looked up): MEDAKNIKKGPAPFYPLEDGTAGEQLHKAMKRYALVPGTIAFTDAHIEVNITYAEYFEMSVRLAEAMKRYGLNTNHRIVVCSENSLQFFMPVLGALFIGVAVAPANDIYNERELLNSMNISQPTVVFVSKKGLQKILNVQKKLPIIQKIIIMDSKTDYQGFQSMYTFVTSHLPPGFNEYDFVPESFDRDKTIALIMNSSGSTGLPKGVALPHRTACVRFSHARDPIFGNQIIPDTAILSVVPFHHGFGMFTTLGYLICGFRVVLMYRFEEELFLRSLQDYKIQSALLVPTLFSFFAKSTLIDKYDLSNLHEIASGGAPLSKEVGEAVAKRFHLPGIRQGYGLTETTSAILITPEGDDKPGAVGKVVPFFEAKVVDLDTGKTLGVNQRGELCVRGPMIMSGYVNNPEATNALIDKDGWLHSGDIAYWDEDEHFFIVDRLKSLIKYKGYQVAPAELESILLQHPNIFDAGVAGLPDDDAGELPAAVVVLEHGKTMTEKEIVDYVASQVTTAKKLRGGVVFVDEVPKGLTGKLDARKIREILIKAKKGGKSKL

In the case of `CCS(=O)(=O)C(C)(C)S(=O)(=O)CC`, the Potency result in [1], in [2], in assay [3], in assay [4], in assay [5] and in [6] was “inactive” in each case. Also, the Potency entry in assay [8], in [9], in assay [10], in assay [12], in [13] and in [15] was “inactive” throughout. The Potency result in assay [16], in assay [17] and in [18] was “inactive” throughout. The compound was called inactive in assay [7] and in assay [11]. In addition, the activity change, positive = activation in [14] was 3.77% [at 42.5 µM].
Turning to `O=C(O)c1ccc2[nH]cc(CCCCN3CC=C(c4ccccc4)CC3)c2c1`, the Potency entry in [1], in [2], in [3], in [4], in assay [5] and in assay [8] was “inactive” throughout. The Potency result in [9], in assay [10], in assay [12], in assay [15], in assay [19] and in assay [16] was “inactive” in each case. Also, the Potency entry in assay [17] and in [18] was “inactive” in each case. Also, the compound was classed as inactive in assay [11].
As to `CC1CCCCC1NC(=O)Nc1ccccc1` (configuration not stated), the Potency in assay [1] was 35.6 µM (active). Besides, the Potency result in [2], in assay [3], in assay [5], in assay [6], in assay [9] and in assay [10] was “inactive” each time. The Potency result in [12], in assay [13], in assay [15], in assay [16], in [17] and in assay [18] was “inactive” throughout. The call in [7] and in [11] was inactive. In addition, the activity change, positive = activation in assay [14] is 4.71%.
`O=C1c2ccccc2C(=O)c2ccccc21`: the activity change, negative = inhibition in [1] was 3.8% [at 23.6 µM]. Besides, the viability change, negative = cytotoxic in assay [20] is 5.88% [at 19 µM]; in assay [5], 4.21% [at 19 µM]. The activity, negative = inhibition in assay [6] was 16.6% [at 19 µM]; in assay [13], 18.9% [at 19 µM]. For the same compound, the values for the activation in assay [7], in assay [8] and in assay [11] were 5.32% [at 19 µM], -2.19% [at 19 µM] and 0.0544% [at 15.8 µM], respectively. For the same compound, the values for the activity change, negative = cytotoxicity in assay [9], in assay [12] and in assay [15] were -0.0454% [at 15.8 µM], 8.07% [at 31.6 µM] and 0.705% [at 15.8 µM], respectively. Further, in assay [14], the activity change, positive = activation was 10.5% [at 19 µM]. The activity change, negative = cytotoxic is 15.3% [at 15.8 µM] in assay [19] and 0.48% [at 15.8 µM] in assay [17]. Moreover, the cytotoxicity in [16] was 6.35% [at 15.8 µM]. In addition, the cytotoxicity increase in assay [18] is -0.882% [at 15.8 µM].
Take `COC(=O)c1ccccc1S(=O)(=O)NC(=O)Nc1nc(C)cc(C)n1`: the Potency entry in assay [1], in [2], in [3], in [4], in assay [5] and in [8] was “inactive” each time. The Potency result in [9], in [10], in [12], in [15], in assay [19] and in [16] was “inactive” each time. Also, the Potency result in assay [17] and in [18] was “inactive” throughout. The compound was called inactive in assay [11].
Regarding `CCCCc1c(C)nc(NCC)[nH]c1=O`, the Potency entry in assay [1], in assay [2], in assay [3], in assay [5], in assay [6] and in assay [9] was “inactive” throughout. In addition, the Potency entry in assay [10], in assay [12], in assay [13], in [15], in [16] and in [17] was “inactive” throughout. In addition, the Potency result in [18] is “inactive”. Besides, the call in assay [7] and in assay [11] was inactive. In addition, the activity change, positive = activation in assay [14] is 5.33%.
As for `[Cl][Sn]([Cl])([Cl])[Cl]`, the Potency entry in assay [1], in assay [2], in [3], in [4], in assay [5] and in assay [9] was “inactive” each time. Besides, the Potency result in assay [10], in [12], in assay [15] and in assay [17] was “inactive” throughout. In addition, in [11], the compound was classed as inactive.
As to `CC(N)=S`, the Potency result in [1], in assay [2], in assay [3], in [4], in assay [5] and in assay [8] was “inactive” in each case. In addition, the Potency result in assay [9], in assay [10], in assay [12], in assay [15], in [19] and in assay [16] was “inactive” in each case. The Potency entry in [17] and in assay [18] was “inactive” each time. Moreover, the compound was classed as inactive in assay [11].

The record behind these values is PubChem BioAssay (Tox21).
